Results reported in PubChem BioAssay (EPA / NIEHS).
Values joined by “and” are separate entries in the source; they are usually repeats but may differ in a detail not shown here. Identical values can stand only once. Some compounds were tested as several samples or in several runs, with calls that do not always agree. Active and inactive are the calls of the source. The calls were made as follows: active = hit-call score of the fitted dose curve at least 0.9, where 1 is the maximum; inactive = score below 0.9.

Experiments:
[1] = read-out: Transforming growth factor beta 1 (TGFb1), TGFB1 (gene 7040); assay: BSK_KF3CT_TGFb1: BioMAP Diversity Plus: KF3CT Assay for Transforming growth factor beta 1 (TGFb1) Biomarker Activity (AID 2283072); details: primary human keratinocytes with fibroblasts; actives raise or lower the signal
How it was run: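 Human keratinocyte plus foreskin fibroblast primary co-culture, dosed with chemical for 24 h. TGF-b1 quantified by ELISA. Activity fitted bidirectionally against DMSO negative control as baseline.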

[2] = read-out: C-C motif chemokine 2 (Homo sapiens) (UniProt P13500); assay: BSK_KF3CT_MCP1: BioMAP Diversity Plus: KF3CT Assay for Monocyte Chemoattractant Protein 1 (MCP1/CCL2) Biomarker Activity (AID 2283073); details: primary human keratinocytes with fibroblasts; actives raise or lower the signal
How it was run: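 ELISA readout of MCP-1 after 24 h chemical dosing of a human skin primary co-culture of keratinocytes and foreskin fibroblasts. Activity was fitted in both directions against DMSO.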

[3] = read-out: Matrix Metallopeptidase 9 (MMP9), MMP9 (gene 4318); assay: BSK_KF3CT_MMP9: BioMAP Diversity Plus: KF3CT Assay for Matrix Metallopeptidase 9 (MMP9) Biomarker Activity (AID 2283074); details: primary human keratinocytes with fibroblasts; actives raise or lower the signal;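 as to AC50: MMP9 protein level quantified by ELISA in the co-culture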
How it was run: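 Human keratinocyte and foreskin fibroblast co-culture exposed to chemicals for 24 h; MMP9 biomarker measured by ELISA, bidirectional fitting relative to DMSO; cytotoxicity tracked by SRB total protein staining in parallel cultures.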

[4] = read-out: E-selectin (Homo sapiens) (UniProt P16581); assay: BSK_LPS_Eselectin: BioMAP Diversity Plus: LPS Assay for Eselectin Biomarker Activity (AID 2283077); details: primary human HUVEC with PBMC; actives raise or lower the signal
How it was run: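 Primary human vascular co-culture (endothelium plus PBMC) was dosed with chemical, then E-selectin quantified by ELISA at 24 h. Endpoint values derive from bidirectional curve fitting relative to DMSO.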

[5] = read-out: Interleukin-8 (IL8), CXCL8 (gene 3576); assay: BSK_LPS_IL8: BioMAP Diversity Plus: LPS Assay for Interleukin-8 (IL8) Biomarker Activity (AID 2283078); details: primary human HUVEC with PBMC; actives raise or lower the signal
How it was run: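 Readout is IL-8 by ELISA, taken 24 h after compounds were added to LPS-stimulated endothelial/PBMC co-cultures. Both increases and decreases relative to DMSO control were scored through bidirectional fitting.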

[6] = BSK_LPS_SRB: Viability Assessment in the BioMAP Diversity Plus: LPS Assay (AID 2283079); details: primary human HUVEC with PBMC;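 also: total protein by sulforhodamine B absorbance as a cytotoxicity measure; measured one day after compound addition; fitted in both directions against DMSO so loss or gain of signal counts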
How it was run: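 Readout is SRB absorbance at 560 nm (0.1% stain, TCA-fixed parallel cultures) as a total-protein cytotoxicity measure. Cells: primary human umbilical vein endothelium plus peripheral blood mononuclear cells, 24 h after chemical exposure; DMSO served as baseline.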

[7] = read-out: Interleukin-1 alpha (IL1a), IL1A (gene 3552); assay: BSK_LPS_IL1a: BioMAP Diversity Plus: LPS Assay for Interleukin-1 alpha (IL1a) Biomarker Activity (AID 2283080); details: primary human HUVEC with PBMC; actives raise or lower the signal
How it was run: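 ELISA read-out of IL-1 alpha from a human primary vascular co-culture (endothelium plus PBMC) under LPS, sampled 24 hours post-dosing. Activity was fitted in both directions relative to DMSO controls.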

[8] = read-out: Monocyte Chemoattractant Protein-1 (MCP1), CCL2 (gene 6347); assay: BSK_LPS_MCP1: BioMAP Diversity Plus: LPS Assay for Monocyte Chemoattractant Protein-1 (MCP1) Biomarker Activity (AID 2283081); details: primary human HUVEC with PBMC; actives raise or lower the signal;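 as to AC50: secreted MCP-1 protein quantified by ELISA in culture supernatant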
How it was run: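 Human endothelial–PBMC co-cultures were dosed with chemical, then LPS-driven MCP-1 levels were quantified by ELISA at 24 h. Activity in either direction was fitted versus DMSO negative control.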

[9] = read-out: urokinase plasminogen activator (uPA), PLAU (gene 5328); assay: BSK_KF3CT_uPA: BioMAP Diversity Plus: KF3CT Assay for urokinase plasminogen activator (uPA) Biomarker Activity (AID 2283075); details: primary human keratinocytes with fibroblasts; actives raise or lower the signal
How it was run: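 Primary human keratinocyte/foreskin fibroblast co-culture exposed to chemical; uPA measured by ELISA at 24 h. Bidirectional fit versus DMSO, with parallel SRB total-protein staining for cytotoxicity.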

[10] = read-out: CD40, CD40 (gene 958); assay: BSK_LPS_CD40: BioMAP Diversity Plus: LPS Assay for CD40 Biomarker Activity (AID 2283076); details: primary human HUVEC with PBMC; actives raise or lower the signal
How it was run: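 Cells were dosed, incubated 24 h, then assayed for CD40 by ELISA. Gain or loss of signal was analysed relative to DMSO controls. The culture paired human umbilical vein endothelium with peripheral blood mononuclear cells.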

Measured: AC50

E-selectin (Homo sapiens), sequence (P16581 whole entry, looked up): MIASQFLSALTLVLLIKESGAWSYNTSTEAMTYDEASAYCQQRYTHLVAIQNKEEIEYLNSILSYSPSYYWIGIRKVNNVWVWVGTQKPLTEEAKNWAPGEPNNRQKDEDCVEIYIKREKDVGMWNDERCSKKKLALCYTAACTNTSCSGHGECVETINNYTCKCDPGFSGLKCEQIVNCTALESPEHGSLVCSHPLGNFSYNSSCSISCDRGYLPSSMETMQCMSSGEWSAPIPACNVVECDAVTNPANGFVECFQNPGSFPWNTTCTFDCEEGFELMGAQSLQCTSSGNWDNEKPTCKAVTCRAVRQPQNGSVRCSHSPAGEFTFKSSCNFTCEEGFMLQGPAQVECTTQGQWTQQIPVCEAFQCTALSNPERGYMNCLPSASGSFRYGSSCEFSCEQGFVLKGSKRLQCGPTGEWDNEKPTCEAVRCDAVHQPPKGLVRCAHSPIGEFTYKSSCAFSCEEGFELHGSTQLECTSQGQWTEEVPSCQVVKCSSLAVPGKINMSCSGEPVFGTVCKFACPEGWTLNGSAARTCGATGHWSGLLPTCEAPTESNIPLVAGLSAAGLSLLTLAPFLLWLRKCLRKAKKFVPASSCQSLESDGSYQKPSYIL

CS/C(C)=N/OC(=O)N(C)SN(C)C(=O)O/N=C(\C)SC
active: [1] 13.3 µM | [2] 12.6 µM | [3] 17.1 µM | [4] 34.7 µM | [5] 30.8 µM | [6] 29.8 µM | [7] 15.6 µM | [8] 29.9 µM

CC(Oc1ccc(Cl)cc1Cl)C(=O)O (configuration not stated)
not listed: [9] | [10]
inactive: all other assays above

COP(=S)(OC)Oc1nc(Cl)c(Cl)cc1Cl
active: [4] 32.5 µM | [7] 27 µM | [8] 30.4 µM
not listed: [3] | [10]
inactive: all other assays above

Cc1c(F)c(F)c(COC(=O)C2C(/C=C(\Cl)C(F)(F)F)C2(C)C)c(F)c1F (configuration not stated)
active: [10] 13.7 µM | [5] 12.2 µM | [7] 0.3 µM
not listed: [3] | [9]
inactive: all other assays above

CCCC1COC(Cn2cncn2)(c2ccc(Cl)cc2Cl)O1 (configuration not stated)
not listed: [3] | [10]
inactive: all other assays above

COP(N)(=O)SC (configuration not stated)
not listed: [3] | [9] | [10]
inactive: all other assays above

COc1ccc(C(c2ccc(OC)cc2)C(Cl)(Cl)Cl)cc1
inactive: [1] | [2]
active: [4] 27.5 µM | [5] 25 µM | [6] 20 µM | [7] 32.5 µM | [8] 29.7 µM

COc1nc(C)nc(NC(=O)NS(=O)(=O)c2ccccc2Cl)n1
not listed: [3] | [9] | [10]
inactive: all other assays above

CCc1nn(C)c(C(=O)NCc2ccc(C(C)(C)C)cc2)c1Cl
active: [2] 27.1 µM | [9] 35.4 µM | [4] 20 µM | [5] 20 µM | [6] 30 µM | [7] 33 µM | [8] 29.4 µM
inactive: [1]

COC(=O)N(OC)c1ccccc1COc1ccn(-c2ccc(Cl)cc2)n1
inactive: [1] | [9] | [7]
active: [2] 2.56 µM | [4] 6.89 µM | [5] 3.97 µM | [6] 10.1 µM | [8] 9.04 µM

O=C(Nc1ccccc1)Nc1ccnc(Cl)c1
inactive: [1] | [2] | [4] | [6] | [7]
active: [5] 15 µM | [8] 9.85 µM

CCNc1nc(Cl)nc(NC(C)C)n1
not listed: [3] | [9] | [10]
inactive: all other assays above

CCOc1cc(Oc2ccc(C(F)(F)F)cc2Cl)ccc1[N+](=O)[O-]
active: [5] 11 µM | [6] 9.65 µM
not listed: [3] | [9]
inactive: all other assays above

CCNc1nc(Cl)nc(NCC)n1
not listed: [3] | [9] | [10]
inactive: all other assays above

CC1=C(C(=O)Nc2ccccc2)SCCO1
not listed: [3] | [9]
inactive: all other assays above

CCCCNC(=O)OCC#CI
active: [1] 30.1 µM and 14.9 µM | [2] 32.8 µM and 20 µM | [10] 13.6 µM and 9.3 µM | [4] 31.3 µM and 29.8 µM | [5] 19 µM and 16.3 µM | [6] 26.7 µM | [7] 23.2 µM and 13 µM | [8] 30.9 µM and 16.6 µM

COC(=O)C(C)Oc1ccc(Oc2ccc(Cl)cc2Cl)cc1 (configuration not stated)
inactive: [1] | [2] | [4] | [5] | [6] | [7] | [8]
active: [8] 28.9 µM

N#Cc1nn(-c2c(Cl)cc(C(F)(F)F)cc2Cl)c(N)c1S(=O)C(F)(F)F (configuration not stated)
inactive: [1] | [2]
active: [4] 36.8 µM | [5] 23.4 µM | [6] 31.4 µM | [7] 35.9 µM | [8] 32.4 µM

CCCCC(CC)COC(=O)c1ccccc1C(=O)OCC(CC)CCCC (configuration not stated)
active: [5] 3.22 µM | [6] 4.97 µM
not listed: [3] | [9]
inactive: all other assays above

Cc1ccc(-c2c(Cl)nc(C#N)n2S(=O)(=O)N(C)C)cc1
inactive: [1] | [2] | [7]
active: [4] 39.2 µM | [5] 27.6 µM | [6] 26 µM | [8] 29.6 µM

CN(C)C(=S)SSC(=S)N(C)C
active: [1] 8.71 µM | [2] 5.09 µM | [4] 28.5 µM | [5] 26.5 µM | [6] 22.9 µM | [7] 16.1 µM | [8] 27.1 µM

CNC(=O)ON=CC(C)(C)SC
not listed: [3] | [9]
inactive: all other assays above

CO/C=C(/C(=O)OC)c1ccccc1Oc1cc(Oc2ccccc2C#N)ncn1
inactive: [1] | [2] | [4] | [7]
active: [4] 10.9 µM and 5.78 µM and 5.72 µM | [8] 27.1 µM [middle of 4 runs]

CCCCOC(=O)c1ccccc1C(=O)OCCCC
active: [5] 25.3 µM | [6] 9.66 µM
inactive: [1] | [2] | [4] | [5] | [6] | [7] | [8]

C=CC1(C)OC(=O)N(c2cc(Cl)cc(Cl)c2)C1=O (configuration not stated)
not listed: [3] | [9] | [10]
inactive: all other assays above

CON(C)C(=O)Nc1ccc(Cl)c(Cl)c1
not listed: [3] | [9] | [10]
inactive: all other assays above

CCOC(=O)C(Cl)Cc1cc(-n2nc(C)n(C(F)F)c2=O)c(F)cc1Cl (configuration not stated)
not listed: [3] | [9] | [10]
inactive: all other assays above

Oc1ccccc1-c1ccccc1
not listed: [3] | [9] | [10]
inactive: all other assays above

CCCCNC(=O)n1c(NC(=O)OC)nc2ccccc21
active: [6] 7.48 µM
not listed: [3] | [9] | [10]
inactive: all other assays above
